LDHA block: LDHA (human) enzyme inhibition | activity change, % (values are at about 110 or 230 µM) | P00338 | actives 0.15% (n = 480,000) | purified LDHA, NADH/diaphorase-resazurin fluorescence; stronger effect = lower value; in the data active = activity change below about -30%; inconclusive = mostly about -25% to -30%;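 also: plate controls were DMSO wells for no effect and wells without enzyme for full effect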
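Remaining NADH was detected by diaphorase (0.133 mg/mL) converting 37 µM resazurin to fluorescent resorufin, read at 0 and 20 minutes. The preceding 5-minute room-temperature reaction used 2 nM LDHA, 0.2 mM sodium pyruvate and 0.06 mM NADH at pH 7.4.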
RGS4 inh: blocks human RGS4-accelerated GTP hydrolysis | actives 0.039% (n = 390,000) | Transcreener GDP fluorescence polarization, RGS4-accelerated GTP hydrolysis | Potency, µM (series often up to 114 µM), for the others: at the highest dose activity change, negative = inhibition, hits mostly inhibitors; also: potency is read from the fitted curve at half-maximal effect; % is scaled to controls: 0 for no effect and ±100 for the full control effect; nearly all actives have a fitted effect of over 75% in size
Target sequence (P49798 whole entry, looked up): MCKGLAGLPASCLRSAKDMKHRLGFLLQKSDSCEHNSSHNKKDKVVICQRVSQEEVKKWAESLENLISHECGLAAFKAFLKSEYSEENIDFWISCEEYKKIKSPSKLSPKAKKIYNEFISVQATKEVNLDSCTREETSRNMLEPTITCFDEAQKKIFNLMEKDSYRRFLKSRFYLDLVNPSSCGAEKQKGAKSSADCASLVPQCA
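MLSMR compounds (23 nl, pin-transferred) preincubated 10 min at room temperature with a 500nM (2x) first reagent, then RGS4 at 900nM (2x) plus Transcreener GDP mix added; fluorescence polarization (620/688 nm) read before and after 90 min at 30 °C.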
Apoferritin bind: binds horse apoferritin like a general anesthetic | P02791 | actives 0.074% (n = 350,000) | Potency, µM (titrated, usually from 77.5 µM), for inactives: top-dose activity change, negative = displacement, actives largely listed as inhibitors | apoferritin/1-aminoanthracene competitive binding, fluorescence | AID 485281; also: potency is read from the fitted curve at half-maximal effect; % is scaled to controls: 0 for no effect and ±100 for the full control effect; nearly all actives have a fitted effect of over 20% in size
Target sequence (P02791 2-175 limits assumed): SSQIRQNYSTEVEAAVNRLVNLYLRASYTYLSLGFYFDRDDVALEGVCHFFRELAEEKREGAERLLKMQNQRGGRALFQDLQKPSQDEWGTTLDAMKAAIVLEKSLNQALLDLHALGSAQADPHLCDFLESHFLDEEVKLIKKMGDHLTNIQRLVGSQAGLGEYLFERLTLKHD
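Probe: 1-aminoanthracene (50% saturated, PBS). Protein: horse-spleen apoferritin, 10 uM. Incubation: 10 min, room temperature. Detection: 380 nm excitation, 535 nm emission. Analysis: normalized response, four-parameter Hill.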
AT treatment: potential ataxia-telangiectasia treatments restoring KAP-1 phosphorylation | actives 0.19% (n = 320,000) | F2112 A-T fibroblasts, KAP-1 phosphorylation AlphaLISA; neocarzinostatin DNA damage 30 min before lysis | Potency, µM (highest dose often 57.5 µM), without a hit: at the highest dose activation, most hits filed as activators; also: potency is read from the fitted curve at half-maximal effect; % of control where 0% means no effect; nearly all actives have a fitted effect of over 45% in size
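hTERT-immortalized A-T patient fibroblasts (F2112), 500 cells/well in OPTI-MEM, 1% FBS, got compounds for 60 min, then NCS for 30 min at 37C. Lysates were then assayed for phospho-KAP-1 by AlphaLISA (anti-pKAP1 donor, anti-KAP1 acceptor beads), 6 hr at 25C.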
* hit, by the source's call; ? = inconclusive; . = no result given; ! = not active in a repeat; [ ] = dose if it differs, or a comment. Rows were chosen to be rich in hits. Some 0.35% of all compounds tested hit in one or more screens of this group. Unless noted, calls follow the shape of the dose curve; as a rule, active = well fitted curve in the direction sought with a large enough effect; inconclusive = small, poorly fitted or top-dose-only effect, or another doubt; inactive = no such curve, though single readings can be large; an effect the other way counts as inactive or inconclusive.

SMILES	LDHA block	RGS4 inh	Apoferritin bind	AT treatment
CCn1c2ccccc2c2cc(CN3CCN(S(=O)(=O)Cc4ccccc4)CC3)ccc21	-30.2*	-1.1%	-1.4%	.
O=C(Nc1cc(Cl)ccc1Cl)c1cc([N+](=O)[O-])cc(Br)c1O	-53.6*	-18.7%	.	.
Cc1ccc(C(=O)Sc2nc(C)cc(C)n2)cc1	6.9	.	.	.
CCc1ccc(NC(=O)CS(=O)CC(=O)Nc2ccc(-n3cnnn3)c(C)c2)cc1 (stereo not drawn)	-32.3*	9.0%	?	2.3%
CC(=O)Nc1sc2c(c1-c1ccc(C(=O)O)cc1)CCNC2	5.9	.	.	.
Nc1ccc(C2CCCc3nonc32)c2nonc12 (stereo not drawn)	2.6	-27.0%	17.8µM*	.
CC(C)C[C@@H](N)C(=O)O	.	37.7µM*	-4.4%	.
COCCNCCCOc1ccc(C(C)(C)c2ccccc2)cc1	-33.0*	31.6%	?	-6.6%
O=C(CC1C(=O)NCCN1CC1CCCCC1)NCc1cccc(F)c1F (stereo not drawn)	1.2	-8.8%	?	3.2%
CSc1ccccc1NC(=O)CSc1cc(C)c2ccccc2n1	-5.6	.	.	.
COC(=O)C(C#N)c1nc2ccccc2nc1NC1CC1 (stereo not drawn)	25.9	.	.	.
CCC12CN(C(=O)c3ccc([N+](=O)[O-])cc3)CC(CC)(CN(C(=O)c3ccc([N+](=O)[O-])cc3)C1)C2=O	-3.1	-11.3%	5.6%	7.08µM*
Cc1cccc(OCC(=O)OCc2cc(=O)n3nc(C4CCCCC4)sc3n2)c1	3.6	-1.5%	15.8µM*	.
CCN(CC)c1ccc(/C=N/n2c(=S)[nH]nc(C)c2=O)cc1	-31.1*	-11.8%	?	-2.7%
COc1cccc(-c2nc(C#N)c(N3CCN(C(=O)c4ccccc4)CC3)o2)c1	-4.0	.	.	.
CCOc1ccc2c(c1)cc(C(=O)Nc1ccccc1OCC)n2C	-32.6*	.	.	.
N#Cc1c(N2CCN(C(=O)C(=O)NCCc3ccccc3)CC2)nc(-c2ccco2)c2c1CCCC2	2.5	.	.	.
Cc1ccc(C)c(-c2csc(-c3nc(-c4ccccc4)cs3)n2)c1	5.2	.	.	.
CCc1ccc(NCc2cc(=O)n3[nH]c(-c4ccccc4)nc3n2)cc1	9.6	.	.	.
O=C(Nc1cc([N+](=O)[O-])ccc1O)c1cccc(C(=O)Nc2cc([N+](=O)[O-])ccc2O)c1	-35.0*	-30.9%	-12.7%	0.0%
O=C(COc1ccccc1)OCc1cc(=O)n2nc(C3CC3)sc2n1	-3.2	-11.3%	?	.
Cc1c(Cl)cccc1NC(=O)COc1ncnc2ccc(Br)cc12	-8.8	.	.	.
CCn1c(-c2ccc(O)c(OC)c2)nc2c1c(=O)[nH]c(=O)n2Cc1ccccc1	30.6	.	.	.
COc1cc(CCc2ccccc2)c(C(=O)O)c(O)c1C/C=C(/C)CCC=C(C)C	-38.4*	-18.0%	.	7.8%
CCOC(=O)c1c(-c2ccccc2)oc2ccc(OCC)cc12	0.3	8.8%	-9.7%	13.0%
SMILES	LDHA block	RGS4 inh	Apoferritin bind	AT treatment
Cc1ccc2[nH]cc(C(C(=O)O)N3CCN(Cc4cccc(Cl)c4)CC3)c2c1 (stereo not drawn)	1.5	.	.	.
CCCCC(C(=O)N/N=C/c1ccccn1)C(=O)N/N=C/c1ccccn1	0.2	-3.2%	4.6%	-3.4%
CC(C)(C)c1cc(/C=C(\C#N)C(N)=S)cc(C(C)(C)C)c1O	.	10.6µM*	.	.
N#CCCN1CCN(c2ccc(NS(=O)(=O)c3ccc(F)cc3Cl)c(C(=O)O)c2)CC1	-1.8	.	.	.
Cc1ccc(N/N=C/C(Br)=C/c2ccccc2)cc1Cl	2.2	.	.	.
O=C1ON=C(c2ccccc2)/C1=C/c1ccc(OS(=O)(=O)c2ccccc2)cc1	-38.6*	?	-6.3%	-1.1%
O=C1ON=C(c2ccc(Cl)c([N+](=O)[O-])c2)/C1=C/c1cccc([N+](=O)[O-])c1O	-31.0*	-7.3%	.	8.5%
C=C(C)n1c(=O)n(Cc2ccccc2C)c2ccccc21	-2.3	0.6%	?	11.2µM*
O=C(CC1C(=O)NCCN1Cc1cccc(F)c1F)NCCCC1CCCC1 (stereo not drawn)	1.5	-18.7%	31.6µM*	17.4%
O=C1Cc2cc(CCN3CCN(c4nsc5ccccc45)CC3)c(Cl)cc2N1	.	16.8µM*	-20.5%	.
Cc1nc2cc(NC(=O)COc3ccc(Cl)cc3Cl)ccc2o1	14.6	.	.	.
COc1ccccc1OC(C(=O)NC1CC1)c1ccccc1 (stereo not drawn)	-30.3*	.	.	.
COc1ccc(C2c3ccc4ccccc4c3Oc3ncn(CCCO)c(=N)c32)cc1OC (stereo not drawn)	-1.0	-15.0%	-11.6%	39.8µM*
N#C/C(=C\c1ccc(-c2cccc(C(=O)O)c2)o1)c1nc2ccccc2[nH]1	30.6	.	.	.
COc1ccccc1CNS(=O)(=O)c1ccc2[nH]c3c(c2c1)CCCCC3	-0.7	-25.7%	38.8%	.
COC(=O)CCCC1=CC2=CC(=O)C(C)(OC(=O)c3cccs3)C(=O)C2=CN1C1CCCCC1 (stereo not drawn)	13.8	-3.1%	1.0%	25.1µM*
O=C(Nc1cc([N+](=O)[O-])ccc1O)c1cccc([N+](=O)[O-])c1	-11.3	-28.7%	-8.9%	-7.0%
N#Cc1ccccc1S(=O)(=O)N1CCN(CC(O)CN2CCOCC2)CC1 (stereo not drawn)	-45.4*	8.8%	.	3.8%
CC(C)NC(=O)/C(C#N)=C\c1cccc(/C=C(/C#N)C(=O)NC(C)C)c1	-3.8	.	.	.
C[C@@]12CCC=C[C@H]1[C@H](c1ccc(/C=C/c3ccccc3)cc1F)N(Cc1ccccc1)C2=O	0.6	-0.7%	-1.7%	39.8µM*
Cc1ncc(-c2ccc(S(=O)(=O)Nc3cccc(Cl)c3C)cc2)o1	-30.6*	.	.	.
Fc1ccccc1N1CCN(CC2CC3C=CC2C3)CC1 (stereo not drawn)	-6.7	1.9%	-5.2%	.
CC1C[N+](=C2C=C(N3CCOCC3)CC(C)(C)C2)CC(C)O1 (stereo not drawn)	-56.8*	-33.0%	8.3%	-9.1%
O=Cc1cc(O)ccc1Br	2.2	.	.	.
O=C(O)c1ccc2nc(-c3ccc(-c4ccccc4)cc3)c(-c3ccc(-c4ccccc4)cc3)nc2c1	7.0	.	.	.
SMILES	LDHA block	RGS4 inh	Apoferritin bind	AT treatment
Oc1cccc(C2c3[nH]c4ccccc4c3CCN2Cc2ccc3c(c2)CCO3)c1 (stereo not drawn)	-6.8	-11.4%	-14.0%	-4.9%
Cc1nc(C)c(-c2ccc(SCC(=O)Nc3ccccc3F)nn2)s1	-0.4	-31.9%	22.4µM*	.
Nn1cnnc1SCC(=O)Nc1ccc(C2CCCCC2)cc1	-1.7	-11.4%	7.08µM*	-5.5%
CCN(C(=O)c1cc2c(=O)n3ccccc3nc2n1CCCOC)C1CCCCC1	-0.4	-7.6%	696.0%	28.2µM*
O=C(Nc1ccc(Cl)cc1)c1csc(-c2ccncc2)n1	-0.1	-40.7%	?	1.5%
Cc1n[nH]c(=S)n(/N=C/c2cccs2)c1=O	-31.1*	-23.2%	2.6%	0.4%
COc1cccc(/C=C(/C#N)C(=O)c2ccccc2)c1OC(F)F	2.5	.	.	.
Cc1ccc(-c2cc(C(=O)Nc3cc(F)ccc3F)c3ccccc3n2)o1	-6.7	.	.	.
Clc1ccc(C2=NN(c3ccccc3)C(c3ccco3)C2)cc1 (stereo not drawn)	-0.9	-22.5%	52.2%	25.1µM*
c1ccc(-c2cc(-c3ccccc3)ncn2)cc1	-5.1	9.8%	.	.
COC(=O)CNC(=O)c1cc(-c2ccco2)nc2ccccc12	4.7	.	.	.
CCC12CN(C(=O)c3ccc(OC)cc3)CC(CC)(CN(C(=O)c3ccc(OC)cc3)C1)C2=O	-3.5	1.9%	-11.4%	8.4%

Assay outcomes (PubChem BioAssay)
